Results on 3 compounds are retold here after ChEMBL document CHEMBL1961873, “Compounds: GSK PKIS; Assays: Nanosyn kinase panel” (2012).

For experiment [1], the target named is T1, Mitogen-activated protein kinase 12 (Homo sapiens) (UniProt P53778).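 Further: values are averaged p38gamma kinase inhibition readings, compounds tested at 1 µM.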
T1 sequence (whole entry): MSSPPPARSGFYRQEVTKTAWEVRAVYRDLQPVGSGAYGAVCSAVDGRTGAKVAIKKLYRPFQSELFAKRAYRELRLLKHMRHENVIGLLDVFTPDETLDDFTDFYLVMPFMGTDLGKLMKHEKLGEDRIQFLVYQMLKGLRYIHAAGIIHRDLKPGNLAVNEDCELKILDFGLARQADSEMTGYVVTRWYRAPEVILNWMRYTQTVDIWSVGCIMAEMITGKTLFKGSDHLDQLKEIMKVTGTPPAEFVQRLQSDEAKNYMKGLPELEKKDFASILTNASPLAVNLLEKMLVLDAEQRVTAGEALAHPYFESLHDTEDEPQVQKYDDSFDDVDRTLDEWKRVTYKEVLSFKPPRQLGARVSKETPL
To be noted: at 1 µM.

Experiment [2] has as its target SRSF protein kinase 1 (Homo sapiens) (UniProt Q96SB4). To be noted: at 0.1 µM.
The target is the same in experiment [3]. To be noted: at 1 µM.
The target of experiment [4] is Phosphatidylinositol 4,5-bisphosphate 3-kinase catalytic subunit alpha isoform (Homo sapiens) (UniProt P42336). The following applies: at 0.1 µM.
Experiment [5] shares this target. The following applies: at 1 µM.
The target of experiment [6] is T2, Phosphatidylinositol 4,5-bisphosphate 3-kinase catalytic subunit delta isoform (Homo sapiens) (UniProt O00329).
T2 sequence (whole entry): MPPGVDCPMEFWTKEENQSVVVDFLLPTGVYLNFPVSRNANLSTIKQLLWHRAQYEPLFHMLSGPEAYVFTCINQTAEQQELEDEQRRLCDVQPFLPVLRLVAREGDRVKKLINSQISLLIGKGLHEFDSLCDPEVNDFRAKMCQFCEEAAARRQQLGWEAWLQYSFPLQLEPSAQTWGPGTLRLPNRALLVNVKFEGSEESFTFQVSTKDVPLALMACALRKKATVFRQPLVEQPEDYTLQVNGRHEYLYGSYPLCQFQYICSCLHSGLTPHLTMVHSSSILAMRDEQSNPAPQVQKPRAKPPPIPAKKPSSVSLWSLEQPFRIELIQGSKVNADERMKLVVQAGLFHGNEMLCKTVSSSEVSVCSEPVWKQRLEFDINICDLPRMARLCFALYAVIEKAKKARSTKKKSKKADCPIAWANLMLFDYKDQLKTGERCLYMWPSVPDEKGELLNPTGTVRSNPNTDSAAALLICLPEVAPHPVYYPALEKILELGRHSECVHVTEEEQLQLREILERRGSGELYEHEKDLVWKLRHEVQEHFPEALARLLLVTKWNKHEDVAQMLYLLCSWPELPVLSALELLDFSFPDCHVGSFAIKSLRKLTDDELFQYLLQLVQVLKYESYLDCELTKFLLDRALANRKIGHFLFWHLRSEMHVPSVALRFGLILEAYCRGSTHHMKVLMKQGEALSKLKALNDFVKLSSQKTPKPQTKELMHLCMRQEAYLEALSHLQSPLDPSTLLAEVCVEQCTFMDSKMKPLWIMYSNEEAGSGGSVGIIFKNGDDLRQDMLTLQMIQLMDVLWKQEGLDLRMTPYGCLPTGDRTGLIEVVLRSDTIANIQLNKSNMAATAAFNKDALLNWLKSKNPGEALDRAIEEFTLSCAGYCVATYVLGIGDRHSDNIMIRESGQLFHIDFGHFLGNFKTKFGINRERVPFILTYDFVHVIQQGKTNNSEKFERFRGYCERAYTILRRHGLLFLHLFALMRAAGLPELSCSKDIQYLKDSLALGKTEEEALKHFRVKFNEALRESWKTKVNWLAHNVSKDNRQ
To be noted: at 0.1 µM.

In experiment [7] the target is T2, Phosphatidylinositol 4,5-bisphosphate 3-kinase catalytic subunit delta isoform (Homo sapiens). The following applies: at 1 µM.
Experiment [8] has as its target Phosphatidylinositol 4-kinase beta (Homo sapiens) (UniProt Q9UBF8). The following applies: at 0.1 µM.
For experiment [9] the target is unchanged. The following applies: at 1 µM.
Experiment [10] deals with Sphingosine kinase 1 (Homo sapiens) (UniProt Q9NYA1). The following applies: at 0.1 µM.
Experiment [11] has the same target. To be noted: at 1 µM.
Experiment [12] addresses T3, Sphingosine kinase 2 (Homo sapiens) (UniProt Q9NRA0).
T3 sequence (whole entry): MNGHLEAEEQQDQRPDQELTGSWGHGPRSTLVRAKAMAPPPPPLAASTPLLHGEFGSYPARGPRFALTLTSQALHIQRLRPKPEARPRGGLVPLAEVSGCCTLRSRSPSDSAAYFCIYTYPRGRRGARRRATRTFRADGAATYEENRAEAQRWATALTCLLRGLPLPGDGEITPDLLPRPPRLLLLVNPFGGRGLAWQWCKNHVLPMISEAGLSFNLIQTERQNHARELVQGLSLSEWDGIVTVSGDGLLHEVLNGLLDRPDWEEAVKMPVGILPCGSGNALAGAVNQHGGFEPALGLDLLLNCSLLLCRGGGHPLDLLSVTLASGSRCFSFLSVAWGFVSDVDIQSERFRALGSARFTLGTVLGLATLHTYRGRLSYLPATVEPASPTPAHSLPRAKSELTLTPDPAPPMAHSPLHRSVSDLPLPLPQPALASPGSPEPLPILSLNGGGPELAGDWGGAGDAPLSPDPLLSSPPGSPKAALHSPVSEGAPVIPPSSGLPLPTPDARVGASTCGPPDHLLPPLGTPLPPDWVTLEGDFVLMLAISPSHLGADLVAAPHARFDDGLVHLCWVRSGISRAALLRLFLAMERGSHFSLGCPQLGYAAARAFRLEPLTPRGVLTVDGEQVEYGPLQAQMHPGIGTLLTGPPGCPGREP
To be noted: at 0.1 µM.

Experiment [13] concerns the target T3, Sphingosine kinase 2 (Homo sapiens). To be noted: at 1 µM.
The target in experiment [14] is Casein kinase II subunit alpha (Homo sapiens) (UniProt P68400). To be noted: at 0.1 µM.
Experiment [15] shares this target. To be noted: at 1 µM.
In experiment [16] the target is T4, Inhibitor of nuclear factor kappa-B kinase subunit alpha (Homo sapiens) (UniProt O15111).
T4 sequence (whole entry): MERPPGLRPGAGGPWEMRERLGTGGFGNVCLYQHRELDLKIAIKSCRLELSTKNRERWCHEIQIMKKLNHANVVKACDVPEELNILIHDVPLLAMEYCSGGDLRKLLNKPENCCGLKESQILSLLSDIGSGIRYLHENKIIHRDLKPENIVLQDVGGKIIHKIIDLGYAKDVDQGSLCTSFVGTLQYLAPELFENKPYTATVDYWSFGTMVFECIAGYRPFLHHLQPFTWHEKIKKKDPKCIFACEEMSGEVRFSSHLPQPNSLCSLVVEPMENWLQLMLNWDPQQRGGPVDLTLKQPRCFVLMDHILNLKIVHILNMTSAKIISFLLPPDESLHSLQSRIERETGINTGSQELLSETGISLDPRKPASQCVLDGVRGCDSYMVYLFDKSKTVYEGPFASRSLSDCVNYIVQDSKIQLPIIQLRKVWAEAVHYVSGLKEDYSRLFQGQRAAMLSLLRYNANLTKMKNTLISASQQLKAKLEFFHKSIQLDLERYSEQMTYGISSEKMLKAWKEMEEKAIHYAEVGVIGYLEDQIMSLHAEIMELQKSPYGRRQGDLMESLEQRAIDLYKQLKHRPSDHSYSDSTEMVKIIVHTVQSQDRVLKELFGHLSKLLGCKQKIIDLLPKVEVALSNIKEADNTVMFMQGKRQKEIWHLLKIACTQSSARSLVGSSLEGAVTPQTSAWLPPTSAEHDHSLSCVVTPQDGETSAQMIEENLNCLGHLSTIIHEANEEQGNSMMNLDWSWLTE
The following applies: at 0.1 µM.

Experiment [17] has as its target T4, Inhibitor of nuclear factor kappa-B kinase subunit alpha (Homo sapiens). To be noted: at 1 µM.
The target of experiment [18] is T5, Inhibitor of nuclear factor kappa-B kinase subunit beta (Homo sapiens) (UniProt O14920).
T5 sequence (whole entry): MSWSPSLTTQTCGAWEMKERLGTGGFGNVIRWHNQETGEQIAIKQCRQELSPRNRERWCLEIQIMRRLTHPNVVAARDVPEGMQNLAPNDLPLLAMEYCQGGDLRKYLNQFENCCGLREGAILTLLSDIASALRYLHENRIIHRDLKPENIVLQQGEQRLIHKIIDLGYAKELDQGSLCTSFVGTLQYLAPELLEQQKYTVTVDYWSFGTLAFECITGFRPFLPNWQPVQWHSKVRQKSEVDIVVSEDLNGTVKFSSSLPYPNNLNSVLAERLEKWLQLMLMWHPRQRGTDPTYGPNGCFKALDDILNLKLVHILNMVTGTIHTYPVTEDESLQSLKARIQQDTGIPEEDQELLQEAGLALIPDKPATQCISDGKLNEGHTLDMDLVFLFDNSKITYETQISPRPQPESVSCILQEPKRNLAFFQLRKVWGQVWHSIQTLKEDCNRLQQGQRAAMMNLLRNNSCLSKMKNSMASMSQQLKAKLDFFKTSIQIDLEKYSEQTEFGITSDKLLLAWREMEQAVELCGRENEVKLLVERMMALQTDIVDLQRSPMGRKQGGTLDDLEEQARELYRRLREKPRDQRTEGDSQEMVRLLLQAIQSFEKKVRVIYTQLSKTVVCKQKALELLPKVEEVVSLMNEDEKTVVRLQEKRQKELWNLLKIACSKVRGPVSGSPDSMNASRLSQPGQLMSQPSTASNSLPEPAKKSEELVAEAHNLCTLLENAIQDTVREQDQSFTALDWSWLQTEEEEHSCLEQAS
To be noted: at 0.1 µM.

Experiment [19] has as its target T5, Inhibitor of nuclear factor kappa-B kinase subunit beta (Homo sapiens). To be noted: at 1 µM.
Experiment [20] deals with T6, Inhibitor of nuclear factor kappa-B kinase subunit epsilon (Homo sapiens) (UniProt Q14164).
T6 sequence (whole entry): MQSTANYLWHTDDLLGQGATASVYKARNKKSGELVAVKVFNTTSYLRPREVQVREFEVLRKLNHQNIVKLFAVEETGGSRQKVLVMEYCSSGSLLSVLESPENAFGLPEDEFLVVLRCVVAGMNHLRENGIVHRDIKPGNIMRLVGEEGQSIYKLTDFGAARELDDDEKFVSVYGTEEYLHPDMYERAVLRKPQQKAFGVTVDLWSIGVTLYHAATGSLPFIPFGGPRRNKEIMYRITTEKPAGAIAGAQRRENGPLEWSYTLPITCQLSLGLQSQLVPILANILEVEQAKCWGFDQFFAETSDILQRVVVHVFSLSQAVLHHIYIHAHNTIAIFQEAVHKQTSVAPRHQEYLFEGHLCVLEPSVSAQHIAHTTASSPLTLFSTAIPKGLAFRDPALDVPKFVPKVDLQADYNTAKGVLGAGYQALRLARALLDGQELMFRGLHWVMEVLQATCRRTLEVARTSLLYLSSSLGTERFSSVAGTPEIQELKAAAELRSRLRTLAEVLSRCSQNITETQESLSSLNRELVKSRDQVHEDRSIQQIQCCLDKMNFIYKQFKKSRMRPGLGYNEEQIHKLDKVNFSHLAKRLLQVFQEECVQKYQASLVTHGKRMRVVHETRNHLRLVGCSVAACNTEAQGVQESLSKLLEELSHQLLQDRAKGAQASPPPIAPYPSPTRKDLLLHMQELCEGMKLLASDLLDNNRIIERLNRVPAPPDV
To be noted: at 0.1 µM.

Sequence of Sphingosine kinase 1 (Homo sapiens) (Q9NYA1 whole entry): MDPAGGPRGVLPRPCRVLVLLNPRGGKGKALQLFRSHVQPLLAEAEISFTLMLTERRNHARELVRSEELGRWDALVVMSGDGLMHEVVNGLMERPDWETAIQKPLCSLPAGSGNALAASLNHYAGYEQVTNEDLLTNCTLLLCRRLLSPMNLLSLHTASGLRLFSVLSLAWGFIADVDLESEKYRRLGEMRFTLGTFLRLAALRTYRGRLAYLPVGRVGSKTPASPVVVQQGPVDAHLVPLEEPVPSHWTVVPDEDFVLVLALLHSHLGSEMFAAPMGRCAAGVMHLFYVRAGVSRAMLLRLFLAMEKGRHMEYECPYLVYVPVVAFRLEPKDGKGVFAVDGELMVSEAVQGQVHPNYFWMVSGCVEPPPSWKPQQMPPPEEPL
Sequence of Phosphatidylinositol 4-kinase beta (Homo sapiens) (Q9UBF8 2-816 limits assumed): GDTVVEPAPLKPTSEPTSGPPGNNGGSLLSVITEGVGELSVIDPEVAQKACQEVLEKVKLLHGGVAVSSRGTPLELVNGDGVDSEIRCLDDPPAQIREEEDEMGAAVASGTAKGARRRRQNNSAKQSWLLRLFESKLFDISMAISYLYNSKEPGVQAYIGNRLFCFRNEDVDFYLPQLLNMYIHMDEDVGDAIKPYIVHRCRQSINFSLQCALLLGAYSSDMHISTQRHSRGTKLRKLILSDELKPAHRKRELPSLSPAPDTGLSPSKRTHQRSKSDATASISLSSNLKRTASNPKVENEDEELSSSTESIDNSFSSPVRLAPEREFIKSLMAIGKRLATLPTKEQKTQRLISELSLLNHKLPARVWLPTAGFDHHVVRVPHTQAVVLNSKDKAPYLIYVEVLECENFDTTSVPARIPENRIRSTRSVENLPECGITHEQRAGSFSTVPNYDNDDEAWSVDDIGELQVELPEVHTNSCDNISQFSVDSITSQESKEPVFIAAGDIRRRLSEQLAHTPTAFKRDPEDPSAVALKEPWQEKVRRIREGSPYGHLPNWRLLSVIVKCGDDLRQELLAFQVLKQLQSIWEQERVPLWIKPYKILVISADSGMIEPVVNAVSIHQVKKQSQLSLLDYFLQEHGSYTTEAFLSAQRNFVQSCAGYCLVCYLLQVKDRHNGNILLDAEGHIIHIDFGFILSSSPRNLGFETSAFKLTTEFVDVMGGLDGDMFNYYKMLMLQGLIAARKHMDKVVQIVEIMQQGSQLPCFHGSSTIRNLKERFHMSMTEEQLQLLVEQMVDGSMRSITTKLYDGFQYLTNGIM
Sequence of SRSF protein kinase 1 (Homo sapiens) (Q96SB4 whole entry): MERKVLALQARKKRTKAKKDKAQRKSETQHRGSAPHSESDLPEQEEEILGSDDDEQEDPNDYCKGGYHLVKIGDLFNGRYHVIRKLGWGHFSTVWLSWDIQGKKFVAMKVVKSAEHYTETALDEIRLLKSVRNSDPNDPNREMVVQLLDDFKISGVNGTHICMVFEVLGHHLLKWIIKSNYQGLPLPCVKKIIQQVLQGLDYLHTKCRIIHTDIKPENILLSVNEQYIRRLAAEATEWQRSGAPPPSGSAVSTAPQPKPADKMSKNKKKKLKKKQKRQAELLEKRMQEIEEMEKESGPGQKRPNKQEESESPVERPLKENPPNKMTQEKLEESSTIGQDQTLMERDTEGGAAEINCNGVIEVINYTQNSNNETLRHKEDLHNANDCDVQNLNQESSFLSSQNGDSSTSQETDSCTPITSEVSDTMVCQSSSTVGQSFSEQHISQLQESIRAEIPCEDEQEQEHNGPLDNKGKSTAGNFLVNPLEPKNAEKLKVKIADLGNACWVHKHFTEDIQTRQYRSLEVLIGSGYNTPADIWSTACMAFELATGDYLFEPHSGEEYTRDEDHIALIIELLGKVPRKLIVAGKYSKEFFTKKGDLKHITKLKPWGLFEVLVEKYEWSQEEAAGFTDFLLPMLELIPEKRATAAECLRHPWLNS
Sequence of Casein kinase II subunit alpha (Homo sapiens) (P68400 whole entry, looked up): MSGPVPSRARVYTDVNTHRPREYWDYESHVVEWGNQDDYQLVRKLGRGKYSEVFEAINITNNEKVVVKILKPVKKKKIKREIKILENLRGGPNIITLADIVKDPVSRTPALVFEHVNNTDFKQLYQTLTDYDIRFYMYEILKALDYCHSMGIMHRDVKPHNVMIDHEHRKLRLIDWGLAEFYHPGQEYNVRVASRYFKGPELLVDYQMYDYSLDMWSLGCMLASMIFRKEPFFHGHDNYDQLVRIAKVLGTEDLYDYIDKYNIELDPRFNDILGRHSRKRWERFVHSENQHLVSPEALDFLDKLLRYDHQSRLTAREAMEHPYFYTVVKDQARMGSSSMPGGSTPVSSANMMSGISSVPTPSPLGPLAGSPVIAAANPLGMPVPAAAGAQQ
Sequence of Phosphatidylinositol 4,5-bisphosphate 3-kinase catalytic subunit alpha isoform (Homo sapiens) (P42336 whole entry, canonical isoform): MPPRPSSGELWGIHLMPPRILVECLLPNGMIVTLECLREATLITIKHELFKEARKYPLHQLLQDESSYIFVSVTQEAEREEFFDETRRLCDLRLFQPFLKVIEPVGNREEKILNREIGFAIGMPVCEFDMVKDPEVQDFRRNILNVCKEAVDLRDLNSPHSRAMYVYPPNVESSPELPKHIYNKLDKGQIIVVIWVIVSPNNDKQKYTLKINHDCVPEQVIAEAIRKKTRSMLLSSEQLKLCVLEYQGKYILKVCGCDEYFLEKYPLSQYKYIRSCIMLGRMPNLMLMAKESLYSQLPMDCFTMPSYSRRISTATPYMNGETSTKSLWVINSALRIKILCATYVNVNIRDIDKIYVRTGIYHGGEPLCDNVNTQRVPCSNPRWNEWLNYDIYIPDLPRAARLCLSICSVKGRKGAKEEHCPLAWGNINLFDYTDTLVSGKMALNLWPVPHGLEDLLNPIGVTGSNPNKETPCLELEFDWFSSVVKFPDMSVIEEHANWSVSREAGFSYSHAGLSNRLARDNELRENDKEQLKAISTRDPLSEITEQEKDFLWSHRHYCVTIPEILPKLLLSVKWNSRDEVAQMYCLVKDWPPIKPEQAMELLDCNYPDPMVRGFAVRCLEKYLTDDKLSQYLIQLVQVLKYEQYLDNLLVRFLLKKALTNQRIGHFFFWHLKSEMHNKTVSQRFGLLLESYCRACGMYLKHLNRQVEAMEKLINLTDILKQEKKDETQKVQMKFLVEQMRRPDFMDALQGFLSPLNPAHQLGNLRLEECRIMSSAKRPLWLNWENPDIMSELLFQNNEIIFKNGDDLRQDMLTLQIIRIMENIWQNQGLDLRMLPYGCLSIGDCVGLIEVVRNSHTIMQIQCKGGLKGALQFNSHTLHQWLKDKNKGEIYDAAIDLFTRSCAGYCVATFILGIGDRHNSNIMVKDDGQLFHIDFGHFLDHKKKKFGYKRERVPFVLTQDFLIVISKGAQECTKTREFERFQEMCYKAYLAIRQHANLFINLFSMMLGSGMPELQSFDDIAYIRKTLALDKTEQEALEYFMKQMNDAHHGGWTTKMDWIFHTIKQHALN

Usually inhibition stands for the relative decrease from the control value, in per cent. For the compound `CN1CCC(n2cnc(-c3ccc(F)cc3)c2-c2ccnc(NCCO)n2)CC1`, the inhibition in experiment [1] was 3.15%; in [2] it was -1.01%; in experiment [3] it was 3.27%; in experiment [4], 3.91%; in experiment [5], 2.41%; in experiment [6] it was 1.87%. For the same compound, the inhibition in [7] was 2.25%; in experiment [8] it was -3.16%; in [9], 4.51%; in [10], 9.04%; in experiment [11], -1.28%; in experiment [12] it was 0.37%. Further, the inhibition in experiment [13] was -1.92%; in experiment [14], 4.78%; in experiment [15], 13.2%; in experiment [16] it was 2.6%; in [17] it was 6.82%; in experiment [18] it was 5.84%. Also, the inhibition amounted to 6.36% in experiment [19] and 7.53% in experiment [20].
With `Fc1ccc(Nc2nccc(-c3c(-c4ccc(C(F)(F)F)cc4)nn4ncccc34)n2)cc1F`, the inhibition in [1] was 2.9%; in experiment [2] it was -0.59%; in experiment [3], -3.45%; in experiment [4], 3.44%; in experiment [5], 3.77%; in [6], 1.05%. Also, the inhibition in [7] was 2.86%; in experiment [8], -3.81%; in experiment [9] it was -1.62%; in [10], 0.46%; in [11], -1.66%; in [12], -0.99%. Further, the inhibition in experiment [13] was -0.13%; in experiment [14] it was 2.02%; in experiment [15], 1.28%; in experiment [16], 9.17%; in [17] it was 4.1%; in [18], 5.58%. The figures for the inhibition in experiment [19] and in [20] were 3.19% and 2.59%, respectively.
As for `CS(=O)(=O)Nc1ccc(-c2cc(-c3ccccc3)cc(C(N)=O)c2N)cc1`, the inhibition in experiment [1] was 1.43%; in experiment [2], -1.01%; in experiment [3], -1.76%; in experiment [4], 3.24%; in [5], 3.21%; in experiment [6], 3.22%. The inhibition in [7] was 3.77%; in experiment [8] it was 0.42%; in [9] it was -0.01%; in experiment [10], -1.73%; in experiment [11], 2.51%; in experiment [12] it was -0.04%. Also, the inhibition in experiment [13] is -0.67%; in experiment [14], 0.89%; in experiment [15], 2.26%; in experiment [16], 1.46%; in [17], 4.19%; in experiment [18] it was 6.82%. Besides, the figures for the inhibition in [19] and in experiment [20] were 27.4% and 0.29%, respectively.
